Data as given in PubChem BioAssay (NCATS).
Where “and” joins values, the source holds several entries; their conditions need not be identical. Equal values may be shown once. Inconclusive results are not listed. Calls of active or inactive are those of the source. Calls follow the shape of the dose curve; as a rule, active = well fitted inhibition curve with a large enough effect; inconclusive = small, poorly fitted or top-dose-only effect; inactive = no such curve, though single readings can be large or run the other way. Starred links: 1 amine or outer side, 2 acyl side, 3 side chain; linkers in the order of their positions; H or OH if unused. Positions of bridges follow the written chain, without caps; N, C: chain ends. Non-standard residues stand in square brackets, D forms with d. Residues, ends and D or L forms follow the SMILES beside them. Chains are numbered I, II in the order given. Actinocin(9to1) = Cc1c2oc3c(C)ccc(C(=O)[*:1])c3nc-2c(C(=O)[*:2])c(N)c1=O; NMeV = CN[CH](C(=O)O)C(C)C; Sar = CNCC(=O)O

Test: BET inhibitor-based combinations targeting novel dependencies in MECOM-rearranged (r) AML: OCI-AML3 cell line (AID 2202232); also: nearly all actives have a fitted effect of over 35% in size;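 as to viability (% of control): plate controls were DMSO vehicle wells for no effect and wells without cells for full effect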
Conditions: CellTiter-Glo luminescence, 48 h; Potency: OCI-AML3 viability; series mostly up to 46 µM; viability (% of control): at the top concentration
Procedure, shortened: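 Readout: CellTiter-Glo luminescence. Exposure: 48 h, 11 concentrations, 500 cells/well. Metric: AUC and within-line Z-AUC after DMSO/empty-well normalization.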
Potency is read from the fitted curve at half-maximal effect.

Question: With `C[C@@H]1Cc2c([nH]c3ccccc23)[C@@H](c2c(F)cc(/C=C/C(=O)O)cc2F)N1CC(C)(C)F` as the compound, how does the “viability (% of control)” value read?
Answer: 88.5% (inactive)

Question: Which Potency does the source give for `COC1(c2sc3c(N4CCOCC4)nc(-c4cnc(N)nc4)nc3c2C)COC1` here?
Answer: 0.525 µM (active)

Question: Which Potency does the source give for `Nc1nc2c(c(=O)[nH]1)N1CN(c3ccc(C(=O)N[C@@H](CCC(=O)O)C(=O)O)cc3)CC1CN2` (stereo not given in full) here?
Answer: 1.66 µM (active)

Question: With `CCCS(=O)(=O)c1nc(NC2CC2)cc(-c2ccc3c(ccn3C3CC(C)(C)NC(C)(C)C3)c2)n1` as the compound, how does the Potency read?
Answer: 2.78 µM (active)

Question: For `CCNC(=O)Nc1ccc(-c2nc3c(c(N4CCOC[C@@H]4C)n2)CCN(C2COC2)C3)cc1`, which Potency is on record?
Answer: 1.48 µM (active)

Question: For `COc1cc(N2CCN(C)CC2)ccc1Nc1ncc2c(n1)N(C)c1ccccc1C(=O)N2`, which Potency is on record?
Answer: 18.6 µM (active)

Question: For `Cc1cnc(NC(=O)Nc2cc(Br)c(C)cc2OC[C@@H]2CNCCO2)cn1`, which Potency is on record?
Answer: 3.72 µM (active)

Question: With `O=c1[nH]nc2c3c(cccc13)NC(CN1Cc3ccccc3C1)=N2` as the compound, how does the Potency read?
Answer: 16.6 µM (active)

Question: Which “viability (% of control)” value does the source give for `O=C(O)c1cccnc1` here?
Answer: 122% [at 92.2 µM] (inactive)

Question: Which Potency does the source give for `Nc1n[n+]([O-])c2ccccc2[n+]1[O-]` here?
Answer: 18.6 µM (active)

Test: BET inhibitor-based combinations targeting novel dependencies in MECOM-rearranged (r) AML: MV-4-11 cell line (AID 2202233); also: nearly all actives have a fitted effect of over 45% in size;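 as to viability, % of control: plate controls were DMSO for no effect and blank wells for full effect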
Conditions: MV-4-11 AML viability, CellTiter-Glo luminescence, 48 h; series mostly up to 46 µM; viability, % of control: at the top concentration
Procedure, shortened: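 Seeding density was 500 cells/well, and drug exposure lasted 48 hr under standard culture conditions. Read-out used CellTiter-Glo reagent with a 15 min room-temperature incubation before luminescence measurement; AUC and Z-AUC summarize the normalized responses.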

Question: With `Clc1ccc(-c2nc3sccn3c2/C=N/OCc2ccc(Cl)c(Cl)c2)cc1` as the compound, how does the “viability, % of control” value read?
Answer: 125% (inactive)

Question: With `COc1ccc(-c2ccc3c(N4CCOC[C@@H]4C)nc(N4CCOC[C@@H]4C)nc3n2)cc1CO` as the compound, how does the Potency read?
Answer: 0.132 µM (active)

Question: Which Potency does the source give for `CCCN(CCC)C(=O)C1=Cc2ccc(-c3ccc(C(=O)N4CCCC4)cc3)cc2N=C(N)C1` here?
Answer: 16.6 µM (active)

Question: Which Potency does the source give for `CC(C)(O)C1CCC(Nc2ccc3ncc(-c4cccc(C(F)(F)F)c4)n3n2)CC1` (stereo not given) here?
Answer: 3.32 µM (active)

Question: With `COc1ccc2[nH]c3c(c2c1)CCN[C@]31CS[C@@H]2c3c(OC(C)=O)c(C)c4c(c3[C@H](COC1=O)N1[C@@H]2[C@H]2c3c(cc(C)c(OC)c3O)C[C@@H]([C@@H]1O)N2C)OCO4` as the compound, how does the Potency read?
Answer: 0.0019 µM (active)

Question: For `COC(=O)Nc1nc2ccc(C(=O)c3ccccc3)cc2[nH]1`, which Potency is on record?
Answer: 0.525 µM (active)

Question: For `COc1cc(C(N)=O)ccc1NC(=O)[C@@H]1N[C@@H](CC(C)(C)C)[C@@]2(C(=O)Nc3cc(Cl)ccc32)[C@H]1c1cccc(Cl)c1F`, which Potency is on record?
Answer: 0.0934 µM (active)

Question: Which Potency does the source give for `CCOC(=O)c1c(CSc2ccccc2)n(C)c2cc(Br)c(O)c(CN(C)C)c12` here?
Answer: 18.6 µM (active)

Question: For `CC/C(=C(/c1ccc(O)cc1)c1ccc(OCCNC)cc1)c1ccccc1`, which Potency is on record?
Answer: 8.33 µM (active)

Question: For `COc1ccc2c(c1)c(C1=C(c3c[nH]c4ccccc34)C(=O)NC1=O)cn2CCCN(C)C`, which Potency is on record?
Answer: 0.372 µM (active)

Question: With `CC(C)(C)C[C@H]1N[C@@H](C(=O)NC2CCC(O)CC2)[C@H](c2cccc(Cl)c2F)[C@@]12C(=O)Nc1cc(Cl)ccc12` (stereo not given in full) as the compound, how does the Potency read?
Answer: 0.742 µM (active)

Question: With `COc1cc(C(=O)NC(N)=Nc2ccc(C)c(NC(=O)c3ccc(-c4ccccc4)cc3)c2)cc(OC)c1OC` as the compound, how does the Potency read?
Answer: 18.6 µM (active)

Question: For `Cc1cc2cc(Oc3ccnc(Nc4cccc(CS(=O)(=O)NCCN(C)C)c4)n3)ccc2[nH]1`, which Potency is on record?
Answer: 3.32 µM (active)

Question: For `C[C@@H](O)[C@@H]1NC(=O)[C@H](CCCCN)NC(=O)[C@@H](Cc2c[nH]c3ccccc23)NC(=O)[C@H](Cc2ccccc2)NC(=O)[C@@H](NC(=O)[C@H](N)Cc2ccccc2)CSSC[C@@H](C(=O)N[C@H](CO)[C@@H](C)O)NC1=O`, which “viability, % of control” value is on record?
Answer: 119% [at 15.6 µM] (inactive)

Question: With `CC1(C)CCC2(CC1)N[C@@H](C(=O)N[C@@H]1CC[C@@H](C(N)=O)OC1)[C@H](c1ccnc(Cl)c1F)[C@]21C(=O)Nc2cc(Cl)ccc21` as the compound, how does the Potency read?
Answer: 0.0715 µM (active)

Question: Which “viability, % of control” value does the source give for `CN1C(=O)[C@@H](NC(=O)c2n[nH]c(Cc3ccccc3)n2)COc2ccccc21` here?
Answer: 103% (inactive)

Question: With `CC(C)(O)CC[C@@H](O)[C@](C)(O)[C@H]1CC[C@@]2(O)C3=CC(=O)[C@@H]4C[C@@H](O)[C@@H](O)C[C@]4(C)[C@H]3CC[C@]12C` as the compound, how does the “viability, % of control” value read?
Answer: 101% (inactive)

Question: With `N#Cc1ccc(-c2c(-c3ncn[nH]3)sc(N3CCOCC3)c2C#N)c(F)c1` as the compound, how does the Potency read?
Answer: 5.9 µM (active)

Question: Which Potency does the source give for `CC(C)C[C@H](NC(=O)c1cc2ccccc2s1)C(=O)N1CCN(C(=O)[C@H](CO)NS(=O)(=O)c2ccc(Cl)cc2Cl)CC1` here?
Answer: 23.5 µM (active)

Question: Which Potency does the source give for `CNc1nc(-c2ccc3c(N)n[nH]c3c2)cc(N2C[C@@H](C(=O)NC3CCCCC3)CC[C@H]2C)n1` here?
Answer: 14.8 µM (active)

Question: For `OC1CCC(Oc2cccc3cnc(Nc4ccc5nc[nH]c5c4)nc23)CC1` (stereo not given), which Potency is on record?
Answer: 0.0525 µM (active)

Question: Which Potency does the source give for `Cc1cc(C)c(CNC(=O)c2cc(-c3ccc(N4CCN(C)CC4)nc3)cc3c2c(C)cn3C(C)C)c(=O)[nH]1` here?
Answer: 23.5 µM (active) and 20.9 µM (active)

Question: Which Potency does the source give for `CCc1ccc2nc(Nc3cc(Cc4ccccc4)nc(NC4CCC(O)CC4)n3)sc2c1` (stereo not given) here?
Answer: 18.6 µM (active)

Question: With `C[C@]12CCCN1CC1=NNC(=O)c3cc(F)cc4[nH]c2c1c34` as the compound, how does the Potency read?
Answer: 2.63 µM (active)

Question: For `N#Cc1c(N)nc(N)nc1N[C@H](c1nc2c(F)ccc(Cl)c2c(=O)n1-c1cccnc1)C1CC1`, which Potency is on record?
Answer: 3.32 µM (active)

Question: With `Cc1ccc(-c2nn(C(C)(C)CNC(=O)c3ccncc3)c3ncnc(N)c23)cc1` as the compound, how does the Potency read?
Answer: 11.8 µM (active)

Question: For `CC(C)Oc1ccc(-c2nn([C@@H](C)c3oc4ccc(F)cc4c(=O)c3-c3cccc(F)c3)c3ncnc(N)c23)cc1F`, which Potency is on record?
Answer: 16.6 µM (active)

Question: Which Potency does the source give for `Cc1c(-c2c(-c3ccc(F)o3)sc3ncnc(O[C@@H](Cc4ccccc4OCc4ccnn4CC(F)(F)F)C(=O)O)c23)ccc(OCCN2CCN(C)CC2)c1Cl` here?
Answer: 0.0235 µM (active)

Question: With `CC(C)n1c(/C=C/[C@H](O)C[C@H](O)CC(=O)O)c(-c2ccc(F)cc2)c2ccccc21` as the compound, how does the Potency read?
Answer: 11.8 µM (active)

Question: Which Potency does the source give for `Cc1c2oc3c(C)ccc(C(=O)NC4C(=O)NC(C(C)C)C(=O)N5CCCC5C(=O)N(C)CC(=O)N(C)C(C(C)C)C(=O)OC4C)c3nc-2c(C(=O)NC2C(=O)NC(C(C)C)C(=O)N3CCCC3C(=O)N(C)CC(=O)N(C)C(C(C)C)C(=O)OC2C)c(N)c1=O` (stereo not given) (I: TVP[Sar][NMeV] / II: TVP[Sar][NMeV]; ester I:1-I:C, II:1-II:C; linker I:N-II:N via Actinocin(9to1); configuration not given here) here?
Answer: 0.0014 µM (active)

Question: With `C[C@@H]1Cc2c([nH]c3ccccc23)[C@@H](c2c(F)cc(/C=C/C(=O)O)cc2F)N1CC(C)(C)F` as the compound, how does the “viability, % of control” value read?
Answer: 96.2% (inactive)

Question: For `COC1(c2sc3c(N4CCOCC4)nc(-c4cnc(N)nc4)nc3c2C)COC1`, which Potency is on record?
Answer: 0.59 µM (active)

Question: Which Potency does the source give for `Nc1nc2c(c(=O)[nH]1)N1CN(c3ccc(C(=O)N[C@@H](CCC(=O)O)C(=O)O)cc3)CC1CN2` (stereo not given in full) here?
Answer: 1.05 µM (active)

Question: For `CCCS(=O)(=O)c1nc(NC2CC2)cc(-c2ccc3c(ccn3C3CC(C)(C)NC(C)(C)C3)c2)n1`, which Potency is on record?
Answer: 2.48 µM (active)

Question: With `CCNC(=O)Nc1ccc(-c2nc3c(c(N4CCOC[C@@H]4C)n2)CCN(C2COC2)C3)cc1` as the compound, how does the Potency read?
Answer: 1.32 µM (active)

Question: Which Potency does the source give for `COc1cc(N2CCN(C)CC2)ccc1Nc1ncc2c(n1)N(C)c1ccccc1C(=O)N2` here?
Answer: 18.6 µM (active)

Question: Which Potency does the source give for `Cc1cnc(NC(=O)Nc2cc(Br)c(C)cc2OC[C@@H]2CNCCO2)cn1` here?
Answer: 2.09 µM (active)

Question: For `O=c1[nH]nc2c3c(cccc13)NC(CN1Cc3ccccc3C1)=N2`, which Potency is on record?
Answer: 16.6 µM (active)

Question: With `O=C(O)c1cccnc1` as the compound, how does the “viability, % of control” value read?
Answer: 107% [at 92.2 µM] (inactive)

Question: Which Potency does the source give for `Nc1n[n+]([O-])c2ccccc2[n+]1[O-]` here?
Answer: 13.2 µM (active)
